Measured values published in PubChem BioAssay (NCATS).
“And” between values parts separate entries of the source, which are not always exact repeats. Identical values can stand only once. Records with an inconclusive call do not appear. The source made the active and inactive calls. Unless noted, the call rests on the fitted dose curve; in most records, active means well fitted curve in the direction sought with a large enough effect; inconclusive means small, poorly fitted or top-dose-only effect, or another doubt; inactive means no such curve, though single readings can be large; an effect the other way counts as inactive or inconclusive.

Columns and labels:
[1] = target: Cellular tumor antigen p53 (Homo sapiens) (UniProt P04637); experiment: Primary qHTS for small molecule compounds that upregulate eGFP-tagged delta133p53alpha (in N-terminal) cells. (AID 2060322); conditions: NCI-H358 eGFP-delta133p53alpha fluorescence, 24 h; activation: active compounds read high; further: nearly all actives have a fitted effect of over 75% in size; further: potency means the concentration at half of the fitted maximal effect;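 on activation: cells pre-induced with doxycycline then dosed without doxycycline; series mostly up to about 56 µM; 0% = DMSO vehicle and 100% = reference activator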
In short: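 NCI-H358 cells pre-induced 24 h with 10 ng/ml doxycycline for eGFP-delta133p53alpha, plated dox-free and exposed 24 h at 37C to titrated compounds. Fixed, Hoechst-stained; gated GFP peak intensity by laser scanning cytometry, normalized to DMSO (0%) and 57.5 uM 5-azacytidine (100%).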

[2] = target: Aldehyde dehydrogenase, mitochondrial (Homo sapiens) (UniProt P05091); experiment: qHTS for Inhibitors of the Aldehyde Dehydrogenase Family (ALDH2) Validation screens (AID 2061302; active means well fitted inhibition curve with a large enough effect; title and protocol of this record describe different tests; further: potency means the concentration at half of the fitted maximal effect)
[3] = target: Retinaldehyde dehydrogenase 3 (Homo sapiens) (UniProt P47895); experiment: qHTS for Inhibitors of the Aldehyde Dehydrogenase Family (ALDH1A3) Validation screen (AID 2061312); further: on the % scale 0 is the no-effect control and ±100 the full control effect; nearly all actives have a fitted effect of over 45% in size
[4] = qHTS for Inhibitors of the Aldehyde Dehydrogenase Family (ALDH1A2, ALDH1A3, ALDH2, ALDH3A1) (AID 2061307); further: nearly all actives have a fitted effect of over 50% in size
[5] = target: Retinaldehyde dehydrogenase 3 (Homo sapiens) (UniProt P47895); experiment: qHTS for Inhibitors of the Aldehyde Dehydrogenase Family (ALDH1A3) Confirmatory screens (AID 2061311); further: potency means the concentration at half of the fitted maximal effect; nearly all actives have a fitted effect of over 60% in size
[6] = target: Retinal dehydrogenase 2 (Homo sapiens) (UniProt O94788); experiment: qHTS for Inhibitors of the Aldehyde Dehydrogenase Family (ALDH1A2) Confirmation screens (AID 2061314); further: nearly all actives have a fitted effect of over 65% in size
[7] = BET inhibitor-based combinations targeting novel dependencies in MECOM-rearranged (r) AML: HNT-34 cell line (AID 2202234); further: nearly all actives have a fitted effect of over 35% in size; further: potency means the concentration at half of the fitted maximal effect
In short: (§1)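 Cells at 500/well were exposed for 48 hr to MIPE v5.0 drugs as 11-point dose curves. Viability was read by CellTiter-Glo luminescence and normalized to DMSO and empty-well controls. Activity was expressed as AUC and per-cell-line Z-AUC.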

[8] = BET inhibitor-based combinations targeting novel dependencies in MECOM-rearranged (r) AML: UCSD-AML1 cell line (AID 2202235); further: nearly all actives have a fitted effect of over 40% in size; further: potency means the concentration at half of the fitted maximal effect
In short: as §1

[9] = BET inhibitor-based combinations targeting novel dependencies in MECOM-rearranged (r) AML: AML-191 cell line (AID 2202236; further: nearly all actives have a fitted effect of over 35% in size; further: potency means the concentration at half of the fitted maximal effect)
In short: (§2)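 AML cell lines seeded at 500 cells/well, treated with 11-point dose curves for 48 h. Viability by CellTiter-Glo luminescence, normalised to DMSO and empty wells; activity expressed as AUC and per-cell-line Z-transformed AUC.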

[10] = BET inhibitor-based combinations targeting novel dependencies in MECOM-rearranged (r) AML: AML-194 cell line (AID 2202237; further: nearly all actives have a fitted effect of over 40% in size; further: potency means the concentration at half of the fitted maximal effect)
In short: as §2

[11] = target: Aldehyde dehydrogenase, mitochondrial (Homo sapiens) (UniProt P05091); experiment: qHTS for Inhibitors of the Aldehyde Dehydrogenase Family (ALDH2) Primary screen (AID 2061308);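 further: plate controls were vehicle for no effect and reference inhibitor for full effect; nearly all actives have a fitted effect of over 55% in size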
[12] = target: Retinaldehyde dehydrogenase 3 (Homo sapiens) (UniProt P47895); experiment: qHTS for Inhibitors of the Aldehyde Dehydrogenase Family (ALDH1A3) Primary screen (AID 2061315);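 further: plate controls were DMSO vehicle for no effect and reference inhibitor for full effect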
[13] = BET inhibitor-based combinations targeting novel dependencies in MECOM-rearranged (r) AML: OCI-AML3 cell line (AID 2202232); conditions: Potency: OCI-AML3 viability; further: potency means the concentration at half of the fitted maximal effect; nearly all actives have a fitted effect of over 35% in size
In short: as §2

[14] = BET inhibitor-based combinations targeting novel dependencies in MECOM-rearranged (r) AML: MV-4-11 cell line (AID 2202233); further: potency means the concentration at half of the fitted maximal effect; nearly all actives have a fitted effect of over 45% in size
In short: as §1

[15] = target: Aldehyde dehydrogenase, mitochondrial (Homo sapiens) (UniProt P05091); experiment: qHTS for Inhibitors of the Aldehyde Dehydrogenase Family (ALDH2) Confirmatory screens (AID 2061303; active means well fitted inhibition curve with a large enough effect; title and protocol of this record describe different tests; further: on the % scale 0 is the no-effect control and ±100 the full control effect; nearly all actives have a fitted effect of over 45% in size)
[16] = target: Aldehyde dehydrogenase 1A1 (Homo sapiens) (UniProt P00352); experiment: qHTS for Inhibitors of the Aldehyde Dehydrogenase Family (ALDH1A1) Confirmatory screens (AID 2061316); further: nearly all actives have a fitted effect of over 65% in size; further: potency means the concentration at half of the fitted maximal effect
[17] = BET inhibitor-based combinations targeting novel dependencies in MECOM-rearranged (r) AML: SET-2 cell line (AID 2202231); conditions: SET-2 AML cells viability, CellTiter-Glo luminescence, 48 h; viability: active compounds read low, concentration not given here; further: potency means the concentration at half of the fitted maximal effect; nearly all actives have a fitted effect of over 35% in size
In short: as §2

Sequence of Cellular tumor antigen p53 (Homo sapiens) (P04637 whole entry, looked up): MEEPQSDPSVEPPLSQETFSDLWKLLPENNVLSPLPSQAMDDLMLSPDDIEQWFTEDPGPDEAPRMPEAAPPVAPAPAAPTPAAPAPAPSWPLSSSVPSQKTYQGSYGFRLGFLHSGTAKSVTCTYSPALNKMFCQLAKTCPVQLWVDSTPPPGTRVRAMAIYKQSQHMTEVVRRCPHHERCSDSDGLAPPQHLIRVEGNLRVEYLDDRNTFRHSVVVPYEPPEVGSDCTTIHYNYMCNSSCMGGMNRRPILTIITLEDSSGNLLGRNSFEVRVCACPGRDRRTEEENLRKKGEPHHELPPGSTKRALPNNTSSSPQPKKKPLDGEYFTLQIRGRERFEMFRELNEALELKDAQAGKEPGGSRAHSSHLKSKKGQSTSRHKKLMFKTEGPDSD

CCCCOC(=O)NS(=O)(=O)c1sc(CC(C)C)cc1-c1ccc(Cn2c(CC)nc3c(C)cc(C)nc32)cc1
inactive: activation [1] -46.4% | Potency [2] | Potency [3]

O=C(O)CC1CCCc2ccccc2C1O (stereo unspecified)
inactive: activation [1] 5.92% | Potency [2] | Potency [3]

O=c1c(O)c(-c2cc(O)c(O)c(O)c2)oc2cc(O)cc(O)c12
active: Potency [5] 5.65 µM
inactive: activation [1] -9.12% and -2.85% | Potency [2] | Potency [4] | Potency [6] | Potency [7] | Potency [8] | Potency [9] | Potency [10]

CC(=O)C(C)=O
inactive: activation [1] -5.18% | Potency [2] | Potency [3]

COC(=O)C1=C(C)NC(C)=C(C(=O)OC)C1c1cccc(NC(=O)NCCCN2CCC(c3cccc(OC)c3)CC2)c1
inactive: Potency [2] | Potency [11] | Potency [3] | Potency [12]
active: Potency [1] 21.3 µM

CNCCCC12CCC(c3ccccc31)c1ccccc12
active: Potency [13] 18.6 µM | Potency [14] 29.5 µM | Potency [7] 23.5 µM | Potency [9] 23.5 µM | Potency [10] 26.3 µM
inactive: activation [1] -7.08% and 22.3% and 47.4% | Potency [2] | Potency [11] | Potency [3] | Potency [12]

COC(=O)C1=CO[C@@H](O)[C@@H]2C(CO)=CC[C@H]12
inactive: activation [1] 8.04% | Potency [2] | Potency [11] | Potency [3] | Potency [12]

CC(=O)N[C@H](C(=O)O)C(C)(C)SN=O
inactive: activation [1] -54.1% | Potency [2]

OCC1O[C@H]([S-])[C@H](O)[C@@H](O)[C@@H]1O.[Au+] (stereo partly specified)
inactive: activation [1] 21.8% | Potency [2] | Potency [15] | Potency [16]
active: Potency [4] 2.83 µM

CCCCCCCCCCCCCCCCCC(=O)OC(CC(=O)O)C[N+](C)(C)C (stereo unspecified)
inactive: activation [1] -37.9% | Potency [2]

Clc1ccc(Cn2c(CN3CCCC3)nc3ccccc32)cc1
active: Potency [17] 20.9 µM | Potency [14] 20.9 µM | Potency [8] 20.9 µM | Potency [9] 18.6 µM | Potency [10] 20.9 µM
inactive: activation [1] -13.4% and 2.33% and -45.4% | Potency [2] | Potency [11] | Potency [3] | Potency [12]

CN(C)CCCN1c2ccccc2CCc2ccccc21
inactive: activation [1] -0.565% and -9% | Potency [2] | Potency [3]

NS(=O)(=O)c1ccc(-n2nc(C(F)(F)F)cc2-c2ccc(Cl)cc2)cc1
inactive: activation [1] -38.9% and -11.9% | Potency [2] | Potency [11] | Potency [3] | Potency [12]

CNCC(O)c1ccc(O)c(O)c1 (stereo unspecified)
inactive: activation [1] 7.34% | Potency [2]

CC(=O)CCCCn1c(=O)c2c(ncn2C)n(C)c1=O
inactive: activation [1] -15.1% and -0.333% and -11.4% | Potency [2] | Potency [11] | Potency [3] | Potency [12]

O=C(O)c1cc(=O)cc(C(=O)O)[nH]1
inactive: activation [1] -16.3% | Potency [2] | Potency [3]

C#CCn1c(=O)c2c(ncn2C)n(C)c1=O
inactive: activation [1] -14.7% | Potency [2] | Potency [3]

CC1=C(C(=O)O)N2C(=O)[C@@H](NC(=O)C(N)c3ccccc3)[C@H]2SC1 (stereo partly specified)
inactive: activation [1] 15.6% and -22.6% | Potency [2] | Potency [3]

O=c1c(-c2ccc(O)cc2)coc2cc(OC3O[C@H](CO)[C@H](O)[C@H](O)[C@H]3O)cc(O)c12 (stereo partly specified)
active: Potency [2] 44.7 µM
inactive: activation [1] 21%

O=c1onc2cnc3ccccc3n12
inactive: activation [1] 14.8%
active: Potency [2] 6.31 µM | Potency [4] 0.0318 µM | Potency [16] 4 µM

CC[C@@H]1Cc2cc(O)ccc2C2=C1c1ccc(O)cc1C[C@H]2CC
inactive: activation [1] -56% | Potency [2] | Potency [3]

Nc1ncnc2n[nH]c(Nc3ccc(F)cc3)c12
inactive: activation [1] 1% | Potency [2] | Potency [11] | Potency [3] | Potency [12]

O=[N+]([O-])c1ccc(CNc2nc(NCc3cccc(C(F)(F)F)c3)nc3nc[nH]c23)cc1
inactive: activation [1] -48.1% and 15.7% | Potency [2] | Potency [11] | Potency [3] | Potency [12]

N.N.N.N.N.N.N.N.N.N.N.N.N.N.O.O.[Ru+4].[Ru+5].[Ru+5]
inactive: activation [1] 4.58% | Potency [2] | Potency [15] | Potency [4] | Potency [16]

O=c1ccc2c(OCCCCc3ccccc3)c3ccoc3cc2o1
active: Potency [4] 1.12 µM | Potency [5] 12.6 µM
inactive: activation [1] -37.4% | Potency [2]

COc1ccccc1CN[C@@H]1CCCN[C@@H]1c1ccccc1
inactive: activation [1] -89.1% | Potency [2]
